Test results published in PubChem BioAssay AID1159580 (chemical genetic matrix, 2015).
Among all 5,500 compounds or so, about 2,000 (36%) were called active. Roughly 18% stayed inconclusive and do not appear here. No stated cut-off is given here; in the data, active means normalized growth mostly below about 0.91 (no sharp cut-off); inconclusive means no clear call, values can overlap the other calls; inactive means mostly above about 0.92. This is one part of the list.

Assay: chemical genetic growth profiling, strain panel (AID 1159580);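 further: tested at 20 µM; growth read once vehicle control cultures reached saturation at 30 °C; 1 = growth at the plate median or of vehicle wells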
Settings: growth OD
[1] = S. cerevisiae deletion strains, locus YBR021W, strain FUR4, stronger effect = lower value
[2] = S. cerevisiae deletion strains, locus YBR229C, strain ROT2, stronger effect = lower value
[3] = S. cerevisiae deletion strains, locus YCL029C, strain bik1, stronger effect = lower value
[4] = S. cerevisiae deletion strains, locus YDL035C, strain GPR1, stronger effect = lower value
[5] = S. cerevisiae deletion strains, locus YDL074C, strain BRE1, stronger effect = lower value
[6] = S. cerevisiae deletion strains, locus YDL101C, strain DUN1, stronger effect = lower value
[7] = S. cerevisiae deletion strains, locus YDL134C, strain PPH21, stronger effect = lower value
[8] = S. cerevisiae deletion strains, locus YDL185W, strain tfp1, stronger effect = lower value
[9] = S. cerevisiae deletion strains, locus YDL192W, strain arf1, stronger effect = lower value
[10] = S. cerevisiae deletion strains, locus YDR101C, strain arx1, stronger effect = lower value
[11] = S. cerevisiae deletion strains, locus YDR150W, strain NUM1, stronger effect = lower value
[12] = S. cerevisiae deletion strains, locus YDR162C, strain NBP2, stronger effect = lower value
[13] = S. cerevisiae deletion strains, locus YDR318W, strain mcm21, stronger effect = lower value
[14] = S. cerevisiae deletion strains, locus YDR388W, stronger effect = lower value
[15] = S. cerevisiae deletion strains, locus YDR502C, strain sam2, stronger effect = lower value
[16] = S. cerevisiae deletion strains, locus YEL061C, strain CIN8, stronger effect = lower value
[17] = S. cerevisiae deletion strains, locus YER110C, stronger effect = lower value
[18] = S. cerevisiae deletion strains, locus YER155C, strain BEM2, stronger effect = lower value
[19] = S. cerevisiae deletion strains, locus YER167W, strain BCK2, stronger effect = lower value
[20] = S. cerevisiae deletion strains, locus YGL078C, strain dbp3, stronger effect = lower value
[21] = S. cerevisiae deletion strains, locus YGL086W, strain mad1, stronger effect = lower value
[22] = S. cerevisiae deletion strains, locus YGL248W, strain PDE1, stronger effect = lower value
[23] = S. cerevisiae deletion strains, locus YGR135W, strain pre9, stronger effect = lower value
[24] = S. cerevisiae deletion strains, locus YGR252W, strain gcn5, stronger effect = lower value
[25] = S. cerevisiae deletion strains, locus YHR079C, strain IRE1 (second series), stronger effect = lower value
[26] = S. cerevisiae deletion strains, locus YHR094C, strain hxt1, stronger effect = lower value
[27] = S. cerevisiae deletion strains, locus YHR129C, strain ARP1, stronger effect = lower value
[28] = S. cerevisiae deletion strains, locus YHR200W, strain rpn10, stronger effect = lower value
[29] = S. cerevisiae deletion strains, locus YIL066C, strain RNR3, stronger effect = lower value
[30] = S. cerevisiae deletion strains, locus YIL073C, strain SPO22, stronger effect = lower value
[31] = S. cerevisiae deletion strains, locus YIL125W, strain kgd1, stronger effect = lower value
[32] = S. cerevisiae deletion strains, locus YIR030C, strain dcg1, stronger effect = lower value
[33] = S. cerevisiae deletion strains, locus YJL095W, strain BCK1, stronger effect = lower value
[34] = S. cerevisiae deletion strains, locus YJL134W, strain LCB3, stronger effect = lower value
[35] = S. cerevisiae deletion strains, locus YJL168C, strain set2, stronger effect = lower value
[36] = S. cerevisiae deletion strains, locus YJL187C, strain SWE1 (second series), stronger effect = lower value
[37] = S. cerevisiae deletion strains, locus YJR075W, strain HOC1, stronger effect = lower value
[38] = S. cerevisiae deletion strains, locus YKL009W, strain mrt4, stronger effect = lower value
[39] = S. cerevisiae deletion strains, locus YKL068W, stronger effect = lower value
[40] = S. cerevisiae deletion strains, locus YKL085W, strain MDH1 (second series), stronger effect = lower value
[41] = S. cerevisiae deletion strains, locus YKL085W, strain MDH1, stronger effect = lower value
[42] = S. cerevisiae deletion strains, locus YKL190W, strain CNB1, stronger effect = lower value
[43] = S. cerevisiae deletion strains, locus YKR001C, strain vps1, stronger effect = lower value
[44] = S. cerevisiae deletion strains, locus YLR039C, strain RIC1, stronger effect = lower value
[45] = S. cerevisiae deletion strains, locus YLR058C, strain SHM2, stronger effect = lower value
[46] = S. cerevisiae deletion strains, locus YLR102C, strain apc9, stronger effect = lower value
[47] = S. cerevisiae deletion strains, locus YLR268W, strain sec22, stronger effect = lower value
[48] = S. cerevisiae deletion strains, locus YLR371W, strain rom2, stronger effect = lower value
[49] = S. cerevisiae deletion strains, locus YLR418C, strain cdc73, stronger effect = lower value
[50] = S. cerevisiae deletion strains, locus YML016C, strain PPZ1, stronger effect = lower value
[51] = S. cerevisiae deletion strains, locus YML032C, strain rad52, stronger effect = lower value
[52] = S. cerevisiae deletion strains, locus YML124C, strain tub3, stronger effect = lower value
[53] = S. cerevisiae deletion strains, locus YMR078C, strain ctf18, stronger effect = lower value
[54] = S. cerevisiae deletion strains, locus YMR223W, strain ubp8, stronger effect = lower value
[55] = S. cerevisiae deletion strains, locus YMR307W, strain GAS1, stronger effect = lower value
[56] = S. cerevisiae deletion strains, locus YNL067W, strain RPL9B, stronger effect = lower value
[57] = S. cerevisiae deletion strains, locus YNL128W, strain TEP1, stronger effect = lower value
[58] = S. cerevisiae deletion strains, locus YNL233W, strain BNI4, stronger effect = lower value
[59] = S. cerevisiae deletion strains, locus YNL250W, strain rad50, stronger effect = lower value
[60] = S. cerevisiae deletion strains, locus YNL271C, strain bni1, stronger effect = lower value
[61] = S. cerevisiae deletion strains, locus YNL298W, strain CLA4, stronger effect = lower value
[62] = S. cerevisiae deletion strains, locus YNL307C, strain MCK1, stronger effect = lower value
[63] = S. cerevisiae deletion strains, locus YNR052C, strain pop2, stronger effect = lower value
[64] = S. cerevisiae deletion strains, locus YOL012C, strain htz1
[65] = S. cerevisiae deletion strains, locus YOL147C, strain pex11, stronger effect = lower value
[66] = S. cerevisiae deletion strains, locus YOR061W, strain CKA2, stronger effect = lower value
[67] = S. cerevisiae deletion strains, locus YOR069W, strain VPS5, stronger effect = lower value
[68] = S. cerevisiae deletion strains, locus YOR136W, strain idh2, stronger effect = lower value
[69] = S. cerevisiae deletion strains, locus YOR144C, strain elg1, stronger effect = lower value
[70] = S. cerevisiae deletion strains, locus YOR184W, strain ser1, stronger effect = lower value
[71] = S. cerevisiae deletion strains, locus YOR316C, strain cot1, stronger effect = lower value
[72] = S. cerevisiae deletion strains, locus YPL055C, strain LGE1, stronger effect = lower value
[73] = S. cerevisiae deletion strains, locus YPL241C, strain CIN2, stronger effect = lower value
[74] = S. cerevisiae deletion strains, locus YPR119W, strain clb2, stronger effect = lower value
[75] = S. cerevisiae deletion strains, locus YPR141C, strain kar3, stronger effect = lower value
[76] = S. cerevisiae deletion strains, locus YPR163C, strain tif3, stronger effect = lower value
[77] = S. cerevisiae deletion strains, locus YPR167C, strain met16, stronger effect = lower value
[78] = S. cerevisiae deletion strains, strain wtn01, stronger effect = lower value

Measured: normalized growth

COc1ccc2c(c1O)OCC1c3cc4c(cc3OC21)OCO4 (centres undefined)
active: [62] 0.904
inactive: S. cerevisiae deletion strains, locus YAL013W, strain DEP1, stronger effect = lower value 0.991 | [1] 0.964 | [2] 0.96 | [3] 1 | [4] 0.935 | [5] 0.882 | [6] 0.953 | [7] 0.986 | [8] 0.957 | [9] 0.986 | [10] 0.986 | [11] 0.983 | [12] 0.88 | [13] 0.979 | [14] 1 | [15] 0.952 | [16] 0.987 | [17] 0.994 | [18] 1 | [19] 1 | [20] 0.983 | [21] 0.996 | [22] 0.974 | S. cerevisiae deletion strains, locus YGR078C, strain PAC10, stronger effect = lower value 0.909 | [23] 0.958 | S. cerevisiae deletion strains, locus YGR229C, strain SMI1, stronger effect = lower value 0.909 | [24] 0.857 | S. cerevisiae deletion strains, locus YHR030C, strain SLT2, stronger effect = lower value 1 | [25] 0.982 | [26] 1 | [27] 0.988 | [28] 0.998 | [29] 0.974 | [30] 1.01 | [31] 0.99 | [32] 0.986 | [33] 0.924 | [34] 0.998 | [35] 0.987 | [36] 0.939 | S. cerevisiae deletion strains, locus YJR043C, strain POL32, stronger effect = lower value 0.987 | [37] 0.939 | [38] 0.92 | [39] 0.998 | [40] 1.01 | [41] 1.01 | [42] 0.979 | [43] 0.963 | [44] 0.846 | [45] 0.971 | [46] 0.983 | S. cerevisiae deletion strains, locus YLR262C, strain YPT6, stronger effect = lower value 0.851 | [47] 0.938 | S. cerevisiae deletion strains, locus YLR330W, strain CHS5, stronger effect = lower value 0.991 | S. cerevisiae deletion strains, locus YLR342W, strain FKS1 (second series), stronger effect = lower value 0.946 | [48] 1 | [49] 0.903 | [50] 0.992 | [51] 0.987 | [52] 1.01 | [53] 0.988 | [54] 0.976 | S. cerevisiae deletion strains, locus YMR263W, strain SAP30, stronger effect = lower value 0.929 | [55] 1.04 | [56] 0.929 | [57] 0.929 | S. cerevisiae deletion strains, locus YNL153C, strain GIM3, stronger effect = lower value 0.936 | [58] 0.971 | [59] 0.994 | [60] 0.98 | [61] 0.958 | S. cerevisiae deletion strains, locus YNL322C, strain KRE1, stronger effect = lower value 0.981 | [63] 0.987 | S. cerevisiae deletion strains, locus YOL006C, strain TOP1, stronger effect = lower value 0.783 | [64] 1.07 | [65] 1 | [66] 0.969 | [67] 1 | [68] 0.999 | [69] 0.994 | [70] 0.907 | [71] 0.988 | [72] 0.883 | [73] 0.99 | [74] 0.999 | [75] 0.997 | [76] 0.964 | [77] 0.984 | [78] 0.946 | S. cerevisiae strains, strain wild type, stronger effect = lower value 0.994

Oc1ccc2c(c1)OCC1c3cc4c(cc3OC21)OCO4 (centres undefined)
inactive: [1] 0.862 | [2] 0.957 | [3] 0.946 | [4] 0.981 | [5] 1.03 | [6] 0.987 | [7] 1.02 | [8] 0.964 | [9] 0.944 | [10] 0.942 | [11] 1 | [12] 0.993 | [13] 0.962 | [14] 0.966 | [15] 0.961 | [16] 0.99 | [17] 0.954 | [18] 1 | [19] 1 | [20] 0.992 | [21] 0.957 | [22] 1 | [23] 0.993 | [24] 0.902 | [25] 0.995 | [26] 0.982 | [27] 1.02 | [28] 0.972 | [29] 0.999 | [30] 1.03 | [31] 0.968 | [32] 0.971 | [33] 0.929 | [34] 0.992 | [35] 0.996 | [36] 0.966 | [37] 0.999 | [38] 0.987 | [39] 1 | [40] 1.02 | [41] 1.02 | [42] 1.01 | [44] 0.982 | [45] 0.962 | [46] 0.984 | [47] 0.906 | [48] 0.973 | [50] 0.983 | [51] 0.956 | [52] 0.995 | [53] 1 | [54] 0.983 | [55] 1.04 | [56] 1.01 | [57] 1.01 | [58] 1.05 | [59] 1 | [60] 0.974 | [61] 0.939 | [62] 0.95 | [63] 0.994 | [64] 1.23 | [65] 0.967 | [66] 0.988 | [67] 1.01 | [68] 0.982 | [69] 0.986 | [71] 0.985 | [72] 0.963 | [73] 1.01 | [74] 1.02 | [75] 1.01 | [77] 1.01 | [78] 0.943
active: [43] 0.863 | [49] 0.781 | [70] 0.826 | [76] 0.906
